# Measured values reported in PubChem BioAssay (NCATS).
# Inconclusive results are not listed. A call without a number means that no potency is given here. The source made the active and inactive calls. Calls follow the shape of the dose curve; as a rule, active = well fitted inhibition curve with a large enough effect; inconclusive = small, poorly fitted or top-dose-only effect; inactive = flat fitted curve, though single readings scatter.
# Target: Dual specificity protein kinase CLK4 (Homo sapiens) (UniProt Q9HAZ1)
# Assay: qHTS Assay for Inhibitors of CDC-like Kinase 4 (ADP-Glo Assay) (AID 1771); also: nearly all actives have a fitted effect of over 70% in size
# Conditions: recombinant CLK4, ADP-Glo luminescence; series mostly up to 80 µM
# Method: NIH Molecular Libraries Probe Production Centers Network [MLPCN] NIH Chemical Genomics Center [NCGC] MLPCN Grant: 1R03MH084827-01 Assay Submitter (PI): Tom Misteli NCGC Assay Overview: Clk4 (Invitrogen, cat# PV3839) was assayed using ATP and the RS repeat peptide (AnaSpec cat # 61722) as substrates. In the assay, the ADP levels were detected using Promega ADP-Glo technology wherein the remaining ATP from the kinase reaction is first depleted with an ATPase reagent followed by a reagent that contains and enzyme which converts the ADP produced to ATP as well as Ultra-Glo luciferase and D-luciferin which generates a bioluminescence signal from the ATP. The positive control for the assay was TG003 (Sigma-Aldrich, cat# 300801-52-9) which has been described as an inhibitor of Clk 4[1].
# NCGC Assay Protocol Summary: Two uL/well of substrate-buffer solution (100 uM RS peptide, 1 uM ATP, 1x ADP-Glo Buffer A, 2 mM MgCl2, 0.5 mM EGTA, 2.5 mM DTT, 0.01% Triton X-100, final concentrations) was dispensed into 1536-well plates (Greiner, solid white, medium binding assay plates) with the Aurora Discovery BioRAPTR Flying Reagent Dispenser (FRD; Beckton-Dickenson). Twenty-three nanoliter of compound and control solutions were transferred to the assay plate using a Kalypsys pin-tool followed by 0.5 uL/well Clk4-buffer solution (25 nM Clk4, 1x ADP-Glo Buffer A, 2 mM MgCl2, 0.5 mM EGTA, 2.5 mM DTT, 0.01% Triton X-100 final concentration) dispensing for a total kinase reaction volume of 2.5 uL/ well. After 1 hr of room-temperature incubation, 2.5 uL ADP-Glo reagent was added and incubated at room temperature for 45 min to stop the kinetic reaction and degrade residual ATP. The ADP product was then converted to ATP by adding 5 uL per well of ADP-Glo Reagent II to yield a total assay volume of 10 uL/ well. Luminescence was detected after 30 min room temperature incubation with the Perkin Elmer Viewlux.
# Potency is read from the fitted curve at half-maximal effect.
# Dual specificity protein kinase CLK4 (Homo sapiens), sequence (Q9HAZ1 whole entry, looked up): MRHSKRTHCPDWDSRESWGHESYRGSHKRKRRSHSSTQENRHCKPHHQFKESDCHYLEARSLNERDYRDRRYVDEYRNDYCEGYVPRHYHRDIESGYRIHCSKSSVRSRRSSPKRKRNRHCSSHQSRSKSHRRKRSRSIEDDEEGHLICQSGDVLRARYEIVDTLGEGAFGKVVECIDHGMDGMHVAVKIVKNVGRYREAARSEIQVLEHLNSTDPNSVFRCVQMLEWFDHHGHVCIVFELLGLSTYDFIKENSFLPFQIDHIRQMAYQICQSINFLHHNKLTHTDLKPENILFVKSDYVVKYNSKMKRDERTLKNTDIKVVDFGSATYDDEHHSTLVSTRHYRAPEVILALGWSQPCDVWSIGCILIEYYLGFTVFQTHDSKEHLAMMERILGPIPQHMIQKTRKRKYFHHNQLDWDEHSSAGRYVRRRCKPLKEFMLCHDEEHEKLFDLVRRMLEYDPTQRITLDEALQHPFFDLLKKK
row,Structure (SMILES),Potency
1,CN(C)c1ccc(-c2cc(Nc3ccc(F)cc3)ncn2)cc1,14.1 µM (active)
2,CN(C)c1ncc2nc(-c3cn(C)c4ccccc34)c(=O)n(C[C@H]3CCCO3)c2n1,inactive
3,COc1cccc(-c2cncnc2NC2CCNCC2)c1,inactive
4,c1csc(CNc2ncnc3ccc(-c4ccoc4)cc23)c1,0.355 µM (active)
5,COCCNc1ncncc1-c1ccccc1OC,inactive
6,COc1ccc(-c2nc3cnc(N4CCN(C)CC4)nc3n(-c3ccc(OC)cc3)c2=O)cc1,inactive
7,CN(C)c1ncc2nc(-c3cc(F)cc(F)c3)c(=O)n(CCC#N)c2n1,inactive
8,CN(Cc1ccco1)c1ncncc1-c1ccccc1Cl,inactive
9,COc1ccccc1-c1ccc2ncnc(NC3CCNCC3)c2c1,inactive
10,CN1CCN(c2ncc3ncc(=O)n(CCC#N)c3n2)CC1,inactive
11,Cc1noc(C)c1-c1cc(NCc2cccs2)ncn1,10 µM (active)
12,COc1ccc(Oc2ncc3nc(-c4ccc(OC)cc4)c(=O)n(C)c3n2)cc1,inactive
13,Cc1noc(C)c1-c1ccc2ncnc(NC3CCNCC3)c2c1,25.1 µM (active)
14,COCCn1c(=O)c(-c2ccc(F)cc2)nc2cnc(N3CCOCC3)nc21,inactive
15,FC(F)(F)c1ccccc1-c1cc(NCCN2CCOCC2)ncn1,inactive
16,CCNc1ncc2nc(-c3cccs3)c(=O)n(C)c2n1,inactive
17,CN(C)Cc1ccccc1-c1nc(NCc2cccs2)c2ccccc2n1,inactive
18,CN1CCN(c2ncc3nc(-c4ccc(Cl)cc4)c(=O)n(-c4ccccc4)c3n2)CC1,inactive
19,COCCn1c(=O)cnc2cnc(OC)nc21,inactive
20,CN(C)c1ccc(-c2ccc3ncnc(-n4ccnc4)c3c2)cc1,4.47 µM (active)

row,Structure (SMILES),Potency
1,CNc1cc(-c2ccccc2CN(C)C)ncn1,inactive
2,CN(C)Cc1ccccc1-c1nc(NC2CCNCC2)c2ccccc2n1,inactive
3,CN(C)Cc1ccccc1-c1cc(N(C)Cc2ccco2)ncn1,inactive
4,COCCNc1ncnc2ccc(-c3ccccc3C)cc12,8.91 µM (active)
5,CN1CCN(c2nc(-c3ccccc3C(F)(F)F)nc3ccccc23)CC1,inactive
6,CNc1nc(-c2ccc3c(c2)OCO3)nc2ccccc12,28.2 µM (active)
7,O=c1c(-c2ccccc2)nc2cnc(Nc3ccccc3)nc2n1Cc1cccs1,inactive
8,O=c1cnc2cnc(Oc3cccc(Cl)c3)nc2n1C[C@H]1CCCO1,inactive
9,O=c1c(-c2cc(F)cc(F)c2)nc2cnc(N3CCOCC3)nc2n1C[C@H]1CCCO1,inactive
10,Cc1nc2cnc(N3CCNCC3)nc2n(Cc2cccs2)c1=O,inactive
11,Clc1ccccc1-c1cncnc1NCc1cccs1,inactive
12,Cc1ccccc1-c1cncnc1NCc1cccs1,inactive
13,O=c1c(-c2cc(F)cc(F)c2)nc2cncnc2n1-c1ccccc1,inactive
14,CC(=O)NCCNc1cc(-c2ccccc2CN(C)C)ncn1,inactive
15,Cc1noc(C)c1-c1nccc(N2CCOCC2)n1,14.1 µM (active)
16,CN(C)c1ncc2ncc(=O)n(CCc3ccccc3)c2n1,6.31 µM (active)
17,Cc1nc2cnc(Oc3ccccc3)nc2n(C)c1=O,inactive
18,CN(C)C(=O)c1ccc(-c2cncnc2N2CCNCC2)cc1,inactive
19,Cc1ccccc1-c1cncnc1NCc1ccccc1,inactive
20,CN1CCN(c2ccnc(-c3ccoc3)n2)CC1,inactive
